The source made the active and inactive calls. Entries that show only a call come without a potency. Calls follow the shape of the full dose curve. Positions of bridges follow the written chain, without caps; N, C: chain ends. Non-standard residues stand in square brackets, D forms with d. Residues, ends and D or L forms follow the SMILES beside them. *: point of attachment. pGlu = O=C1CC[C@@H](C(=O)O)N1; X2 = CC[C@H](C)CCCCC(=O)*; Thz = O=C(O)[C@@H]1CSCN1; Dab = NCC[C@H](N)C(=O)O
Potency is read from the fitted curve at half-maximal effect.

Chain of Estrogen receptor (Homo sapiens) (P03372 whole entry, looked up): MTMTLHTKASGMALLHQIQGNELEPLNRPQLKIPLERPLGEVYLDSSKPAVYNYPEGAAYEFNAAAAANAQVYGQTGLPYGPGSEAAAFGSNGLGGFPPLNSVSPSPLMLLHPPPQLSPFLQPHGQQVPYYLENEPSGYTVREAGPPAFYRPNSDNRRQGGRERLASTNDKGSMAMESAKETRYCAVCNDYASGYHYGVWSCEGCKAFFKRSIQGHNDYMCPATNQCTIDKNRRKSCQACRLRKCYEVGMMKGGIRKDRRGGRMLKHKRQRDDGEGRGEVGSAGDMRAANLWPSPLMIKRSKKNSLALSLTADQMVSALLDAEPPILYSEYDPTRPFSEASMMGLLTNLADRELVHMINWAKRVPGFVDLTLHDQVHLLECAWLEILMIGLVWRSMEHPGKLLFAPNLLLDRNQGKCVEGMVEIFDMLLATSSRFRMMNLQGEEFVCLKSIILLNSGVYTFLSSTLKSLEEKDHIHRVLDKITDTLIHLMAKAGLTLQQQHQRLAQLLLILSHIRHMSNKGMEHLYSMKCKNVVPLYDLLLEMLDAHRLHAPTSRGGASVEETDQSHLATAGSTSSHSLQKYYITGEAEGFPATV

The assay addresses Estrogen receptor (Homo sapiens) (UniProt P03372). Put plainly: qHTS assay to identify small molecule agonists of the estrogen receptor alpha (ER-alpha) signaling pathway (AID 743075).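 Also: HEK293 GripTite cells with ER-alpha and UAS-driven beta-lactamase reporter.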 The following applies: HEK293 ER-alpha-UAS-bla, beta-lactamase FRET ratio, 18 h; series mostly up to 70.1 µM.
Consider `CS(=O)(=O)NC(=O)CCC/C=C\C[C@H]1C(=O)C[C@@H](O)[C@@H]1/C=C/[C@H](O)COc1ccccc1`, for which the Potency entry is “inactive”. In the case of `c1ccc2cc(C3=NCCN3)ccc2c1` it was “inactive”; in that of `CCC[C@@H]1C[C@@H](C(=O)N[C@@H]([C@H]2O[C@H](SC)[C@H](O)[C@@H](O)[C@H]2O)[C@H](C)Cl)N(C)C1`, “inactive”. Consider `CCCCC/C=C\CCC(=O)N[C@H]1[C@H](Oc2c3cc4cc2Oc2ccc(cc2Cl)[C@@H](O[C@@H]2O[C@H](CO)[C@@H](O)[C@H](O)[C@H]2NC(C)=O)[C@@H]2NC(=O)[C@H](NC(=O)[C@@H]4NC(=O)[C@H]4NC(=O)[C@@H](Cc5ccc(c(Cl)c5)O3)NC(=O)[C@H](N)c3ccc(O)c(c3)Oc3cc(O)cc4c3)c3ccc(O)c(c3)-c3c(O[C@H]4O[C@H](CO)[C@@H](O)[C@H](O)[C@@H]4O)cc(O)cc3[C@@H](C(=O)O)NC2=O)O[C@H](CO)[C@@H](O)[C@@H]1O`, for which the Potency entry was “inactive”.

Take `O.O=C([O-])CC([S-])C(=O)[O-].[Au+].[Na+].[Na+]` (configuration not stated): the Potency result was “inactive”. In the case of `C=CC1=C(C)C2=CC3=NC(=C(CC(=O)[O-])C4=NC(=C(C)C4=C([O-])[O-])C=c4[n-]c(c(C)c4CC)=CC1=N2)C(CCC(=O)[O-])C3C.[Cu+2].[Na+].[Na+].[Na+]` (configuration not stated) it was “inactive”; in that of `O=C1CC[C@@H](C(=O)N2CSC[C@H]2C(=O)O)N1` ([pGlu]-[Thz]-OH), “inactive”; in that of `CN1[C@@H]2CCC[C@H]1CC(NC(=O)c1nn(C)c3ccccc13)C2` (some centres not stated), “inactive”. `COc1cc(/C=C/C(=O)N2CCN(CC(=O)N3CCCC3)CC2)cc(OC)c1OC`: the Potency result is “inactive”. As for `CC(=O)N[C@@H]1C(O[C@H]2O[C@H](C(=O)O)C(O)[C@H](O)[C@H]2O)[C@H](O)[C@@H](CO)O[C@H]1O[C@@H]1C(C(=O)O)O[C@@H](O[C@H]2[C@H](O)[C@@H](CO)OC(O)[C@@H]2NC(C)=O)[C@H](O)[C@H]1O` (some centres not stated), the entry is “inactive”.

In the case of `COC(=O)[C@H]1[C@H]2C[C@@H]3c4[nH]c5cc(OC)ccc5c4CCN3C[C@H]2C[C@@H](OC(=O)/C=C/c2cc(OC)c(OC)c(OC)c2)[C@@H]1OC`, the Potency result is “inactive”.

Take `CC(C)[C@H](N)C(=O)OCC(CO)OCn1cnc2c(=O)[nH]c(N)nc21` (some centres not stated): the Potency result is “inactive”. As for `N[C@H](CCC(=O)O)C(=O)O`, the entry is “inactive”. In the case of `CCOC(=O)Cc1cccc(-c2cc(CCCCCCc3ccc(O[C@H]4O[C@H](COC(C)=O)[C@@H](OC(C)=O)[C@H](OC(C)=O)[C@@H]4OC(C)=O)c(-c4cccc(CC(=O)OCC)c4)c3)ccc2O[C@H]2O[C@H](COC(C)=O)[C@@H](OC(C)=O)[C@H](OC(C)=O)[C@@H]2OC(C)=O)c1` it was “inactive”.

On to `CC1(C)[C@@H]2CC[C@@]1(C)[C@H](OC(=O)CSC#N)C2`, for which the Potency entry was “inactive”. Regarding `OC[C@H]1O[C@@H](n2cnc3c2NC=NC[C@H]3O)C[C@@H]1O`, the Potency entry was “inactive”.

On to `CC(C)[C@@H](C)/C=C/[C@@H](C)[C@H]1CC[C@H]2/C(=C/C=C3\C[C@@H](O)CC[C@@H]3C)CCC[C@]12C`, for which the Potency result is “inactive”. Take `CC(=O)O[C@H]1CC[C@@]2(C)C(=CC[C@@H]3[C@@H]2CC[C@]2(C)C(c4cccnc4)=CC[C@@H]32)C1`: the Potency is 13.4 µM [activator] (active). For the compound `CCOC(=O)c1c[nH]c2cc(OCC(C)C)c(OCC(C)C)cc2c1=O`, the Potency entry is “inactive”. As for `Cc1ccc(C2(O)CCN(CCCC(=O)c3ccc(F)cc3)CC2)cc1`, the entry is “inactive”. Consider `CN1c2c(nc(N)[nH]c2=O)NCC1CNc1ccc(C(=O)NC(CCC(=O)O)C(=O)O)cc1` (configuration not stated), for which the Potency result was “inactive”. As to `COc1ccc2cc([C@H](C)CO)ccc2c1`, the Potency result was “inactive”. In the case of `COc1cc(NCCCC(C)N)c2ncccc2c1` (configuration not stated) it was “inactive”. In the case of `CC1(C)N=C(N)N=C(N)N1c1ccc(Cl)cc1`, the Potency entry is “inactive”.

Take `CC[C@H](C)CCCCC(=O)N[C@@H](CCN)C(=O)N[C@H](C(=O)N[C@@H](CCN)C(=O)N[C@H]1CCNC(=O)[C@@H]([C@H](C)O)NC(=O)[C@H](CCN)NC(=O)[C@H](CCN)NC(=O)[C@H](CC(C)C)NC(=O)[C@@H](CC(C)C)NC(=O)[C@H](CCN)NC1=O)[C@@H](C)O` (X2-[Dab]T[Dab][Dab][Dab][dL]L[Dab][Dab][dT]; lactam 4-C): the Potency entry was “inactive”. Consider `N[C@@H](C(=O)N[C@@H]1C(=O)N2C(C(=O)O)=C(Cl)CC[C@H]12)c1ccccc1`, for which the Potency result is “inactive”. Take `O=P(O)(O)C(O)(Cc1cnc2ccccn12)P(=O)(O)O`: the Potency entry is “inactive”. As for `Cc1cccc(C)c1Nc1ncccc1C(=O)O`, the entry is “inactive”. For `CNCC(O)c1ccc(OC(=O)C(C)(C)C)c(OC(=O)C(C)(C)C)c1` (configuration not stated), the Potency entry was “inactive”. Consider `CN[C@@H]1[C@@H](O)[C@@H](O[C@@H]2[C@@H](O)[C@H](O[C@H]3O[C@H](CN)[C@@H](O)[C@H](O)[C@H]3O)[C@@H](N)C[C@H]2NC(=O)C(O)CN)OC[C@]1(C)O` (some centres not stated), for which the Potency result was “inactive”. As for `CO/N=C(\C(=O)N[C@@H]1C(=O)N2C(C(=O)O)=CCS[C@H]12)c1csc(N)n1`, the Potency result was “inactive”. As for `CC(C)C(=O)OCC(=O)[C@@]12O[C@H](C3CCCCC3)O[C@@H]1C[C@H]1[C@@H]3CCC4=CC(=O)C=C[C@]4(C)[C@H]3[C@@H](O)C[C@@]12C`, the entry is “inactive”; as for `O=C(O)CCC/C=C\C[C@@H]1[C@@H](/C=C/[C@@H](O)COc2cccc(Cl)c2)[C@H](O)C[C@@H]1O`, “inactive”.

Turning to `CC[C@H]1NC(=O)[C@@H](NC(=O)c2ncccc2O)[C@@H](C)OC(=O)[C@H](c2ccccc2)NC(=O)[C@@H]2CC(=O)CCN2C(=O)[C@H](Cc2ccccc2)N(C)C(=O)[C@@H]2CCCN2C1=O`, the Potency result is “inactive”. As for `CC(O)[C@H]1CC[C@H]2[C@@H]3CC[C@@H]4C[C@@H](O)CC[C@]4(C)[C@H]3CC[C@]12C` (some centres not stated), the Potency was 3.38 µM [inconclusive] (active).

Turning to `CC(=O)N(CC(C)C(=O)O)c1c(I)cc(I)c(N)c1I` (configuration not stated), the Potency result was “inactive”. In the case of `CCN1C(=O)NC(c2ccccc2)C1=O` (configuration not stated) it was “inactive”.

For the origin of these results see PubChem BioAssay (Tox21).
